From PubChem BioAssay AID603 (National Center for Advancing Translational Sciences (NCATS), 2007)
Hit rate of the full screen: of about 71,000 compounds, about 180 (0.25%) were called active. This is one part of a sample in which actives are shown more often than they occur. A number with no mark means an inactive call. Calls come from the whole dose curve; as a rule, active = well fitted curve in the direction sought with a large enough effect; inconclusive = small, poorly fitted or top-dose-only effect; inactive = flat fitted curve, though single readings scatter.

Each molecule was assayed on DNA polymerase III holoenzyme (E. coli) (assay: qHTS Assay for Inhibitors of DNA Polymerase III Holoenzyme System). Conditions: reconstituted DNA polymerase III holoenzyme replication, biochemical; series mostly up to 57.1 µM; activity change, negative = inhibition: at the top concentration.
Experimental: NIH Molecular Libraries Screening Centers Network [MLSCN]
NIH Chemical Genomics Center [NCGC]
Assay Provider: Charles McHenry, University of Colorado
E. coli DNA polymerase III holoenzyme complex was assayed for DNA production by fluorescent detection of the double-stranded DNA product with PicoGreen dye. The holoenzyme complex was reconstituted from the following purified protein components: DNA Polymerase III, beta subunit processivity factor, SSB single-stranded DNA binding protein, and Primase. Single-stranded, circular M13Gori was used as a substrate with dNTPs and NTPs also supplied to the substrate reagent. Compounds from the NCGC collection were incubated with the holoenzyme mixture for 15 min at room temperature to allow binding to occur, and then the reaction was started by the addition of substrate. After 30 min incubation at room temperature, PicoGreen solution containing EDTA was added to stop the reaction and to visualize the double-stranded DNA produced. Reaction progress was measured in a ViewLux CCD imager in fluorescence intensity mode by using 480 nm excitation and 540 nm emission filter set.
NCGC Assay Protocol Summary:
Buffer. 50 mM Hepes-KOH, pH 7.5, 5 % Glycerol, 0.02% NP40, 30 mM potassium;
glutamate, 1.5 mM Magnesium Acetate, 16 uM TCEP.
Buffer in columns 3 and 4 as negative control (no enzyme).
Substrate solution: 5 uM each dATP, dGTP, dCTP and TTP, 50 uM each GTP, CTP, UTP and 200 uM ATP, 1.4 nM M13gori (final concentrations).
Enzyme: 154 nM SSB, 2 nM Primase, 1 nM Beta, 0.35 nM Pol III (final concentrations).
PicoGreen/EDTA: 10 mM Tris-HCl, 10 mM EDTA, 5 uM PicoGreen (final concentrations).
Control titration: ChemBridge 5805060 (from 10 mM, then 1:2, in duplicate) was pin-transferred to upper half of column 2.
Three uL of holoenzyme mixture were dispensed to 1536-well Greiner black solid bottom plates. Compounds and controls (23 nL) were transferred via Kalypsys PinTool. The plates were incubated for 15 min at room temperature, and then 1 uL of substrate solution was added to start the reaction. After room temperature incubation for 35 minutes, 1 uL of PicoGreen solution was added to each well and the plates were read 480 nm excitation and 540 nm emission using ViewLux (Perkin-Elmer) High-throughput CCD imager and fluorescence protocol settings.
Keywords: NIH Roadmap, MLSCN, MLI, MLSMR, qHTS, NCGC, DNA Polymerase III, DNAPol3, DNAPoly3, DNA replication targets
% is set by controls: 0 for no effect and ±100 for the full control effect.

| SMILES | activity change, negative = inhibition | Potency |
| --- | --- | --- |
| COC(=O)c1ccccc1NC(=O)C1CCN(S(=O)(=O)c2cc(OC)ccc2OC)CC1 | -4.8% |  |
| COc1ccc(-n2c(=O)c(-c3cn(C)c4ccccc34)nc3cnc(OC)nc32)cc1 | -4% |  |
| O=C(c1cc(C(F)(F)F)cc(C(F)(F)F)c1)N1CCC2(CC1)CN(c1ccncc1)C2 | -0.9% |  |
| CCN1C(=O)/C(=C2\SC(N3CCCCC3)=NC2=O)c2ccccc21 | 0.9% |  |
| CCOC(=O)CC1C(=O)NCCN1C(=O)COc1ccc(Br)cc1C (configuration not stated) | -2.6% |  |
| COC(=O)[C@H](C)[C@H]1C[C@]1(C)[C@H](NC(=O)OCc1ccccc1)c1ccccc1 | -3.5% |  |
| CC(C)c1cc(CN(C)C)c(O)c(C(C)(C)C)c1 | -6.4% [at 11.4 µM] |  |
| CC[N+](C)(CC)CCC[n+]1c(-c2ccccc2)c2cc(N)ccc2c2ccc(N)cc21 |  | 2 µM (active) |
| COc1ccccc1N1CCN(Cc2ccc(OC)c3ccccc23)CC1 | -5.3% |  |
| CC(Cc1ccccc1)C(=O)N(C)Cc1ccccc1 (configuration not stated) | 6.7% |  |
| COc1ccc(-c2nnc(SCC(=O)NC3CCCCC3)o2)cc1OC | -1.4% |  |
| Oc1ccc(Cn2cc[nH]c2=S)cc1 | -0.6% |  |
| CCCCCCN(C(=O)CCCCCN1C(=O)NC(c2ccc(C(F)(F)F)cc2)C(C(=O)OCc2ccccc2)=C1C)C(C(=O)NCCCC)c1ccc(OCC(=O)OC)c(C(=O)OC)c1 (configuration not stated) | -2.4% |  |
| Cn1c(SCC(=O)Nc2cccc(NC(=O)c3cccs3)c2)nnc1-c1ccncc1 | -8.6% |  |
| N#Cc1c(NC(=O)CSc2nc3ccccc3c(=O)n2Cc2ccco2)sc2c1CCCC2 | -1.2% |  |
| COC(=O)[C@@]1(Cc2ccc(F)cc2)[C@@H]2[C@@H](CC(=O)[C@H]2CC(=O)C(=O)N2CCCC2)CN1C(=O)c1ccccc1 | -11.1% |  |
| CCOc1ccc(NC(=O)CCC(=O)n2nc(C)cc2C)cc1 | -2.9% |  |
| O=S(=O)(/C=C/c1ccccc1)NCCc1ccccn1 | -1% |  |
| C/C(=C\c1ccco1)C1Nc2cccc3cccc(c23)N1 |  | 3.16 µM (active) |
| O=C(O)c1c(Br)c(Br)c(Br)c(Br)c1C1c2ccc(O)cc2Oc2cc(O)ccc21 |  | 0.0251 µM (active) |
| Cc1c(C)c2c(c(C)c1O)CC[C@@](C)(CN1CCN(c3cc(N4CCCC4)nc(N4CCCC4)n3)CC1)O2 | 6.2% |  |
| O=c1cc(-c2ccccc2)[nH]c2nc(Cl)ccc12 | -6.8% |  |
| COc1ccc(NC(=O)N2CC3(CCN(C(C)=O)CC3)C2)cc1 | -2.4% |  |
| O=C(Nc1cccc(F)c1)N1CC2(CCN(C(=O)c3cnccn3)CC2)C1 | -9% |  |
| COc1ccc(S(=O)(=O)Nc2ccc3c(c2)OCO3)cc1Cl | -1.3% |  |
| COCCCNC(=O)c1ccc(CNS(=O)(=O)c2ccc(NC(C)=O)cc2)cc1 | -6.1% |  |

| SMILES | activity change, negative = inhibition | Potency |
| --- | --- | --- |
| O=C(NCc1cccnc1)c1cn(-c2ccccc2)nc1-c1cccs1 | -0.6% |  |
| O=C(Oc1ccc2c(c1)CN(Cc1ccccc1)CO2)c1ccccc1 | -3% [at 11.4 µM] |  |
| C/C=C1\C(=O)C[C@@H]2[C@@H]3CCC4=CC(=O)CC[C@@]4(C)[C@H]3CC[C@@]12C | -6.3% |  |
| COc1ccc(OC)c(NC(=O)CSc2nc(N)c(-c3ccccc3)c(=O)[nH]2)c1 | -5.9% |  |
| COc1ccccc1CNc1ncncc1-c1cccnc1 | -5.7% |  |
| COc1ccc(C[C@H](N)C(=O)N[C@@H]2[C@H](O)[C@H](n3cnc4c(N(C)C)ncnc43)O[C@@H]2CO)cc1 | -1.2% [at 25.6 µM] |  |
| Cc1nc2cnc(N3CCN(C)CC3)nc2n(C[C@H]2CCCO2)c1=O | -13.3% |  |
| Oc1ccccc1CNCc1ccccc1O | -9.4% [at 11.4 µM] |  |
| CCN(CC(=O)NCc1cccs1)c1nnnn1-c1ccccc1 | -8.3% |  |
| COc1ccc2nc(N3CCCC(O)C3)c(C#N)cc2c1 (configuration not stated) | -8.3% |  |
| CCN(CC)CCNC(=O)Cn1cnc2sc(C)c(S(=O)(=O)N3CCOCC3)c2c1=O | 7.1% |  |
| Cc1[nH]c(N)nc(=S)c1CCCNc1ccccc1 | -9.5% [at 11.4 µM] |  |
| CC1(C)S[C@@H]2[C@@H](NC(=O)[C@@H](N)c3ccccc3)C(=O)N2[C@H]1C(=O)O | -5.3% |  |
| COc1cccc(-c2cc3nc4c(c(N5CCC6(CC5)OCCO6)n3n2)CCCC4)c1 | -4.6% |  |
| COc1ccc(NC(=O)N2CC3(CCN(C(=O)c4cccn4C)CC3)C2)cc1 | 8.4% |  |
| COc1ccc(N)c(OC)c1 | 2.6% |  |
| FC(F)(F)c1ccccc1-c1nc(-n2ccnc2)c2ccccc2n1 | -4.4% |  |
| O=C(NCc1ccccn1)c1ccc2nc(-c3ccco3)c(-c3ccco3)nc2c1 |  | 3.98 µM (active) |
| O=C(O)CC(C(=O)O)C(CC(=O)O)C(=O)O (configuration not stated) | -4% |  |
| CCOc1ccccc1C1C(C(=O)OC)=CN(C)C=C1C(=O)OC | -3.1% |  |
| CCCn1c(C)nc2c(NCCCCN(CC)CC)nc(C)nc21 | -1.5% |  |
| CC(C)C[C@@H](CC(=O)N[C@@H](CCC(=O)O)CC(=O)O)NC(=O)[C@@H]1CCCC[C@H]1NC(=O)C[C@@H](NC(=O)C[C@H](CO)NC(=O)[C@@H]1CCCC[C@H]1N)C(C)C | -7.3% |  |
| CC(=O)Oc1ccccc1C(=O)Nc1ncc([N+](=O)[O-])s1 | -1.5% |  |
| N#C/C(=C\c1ccc(O)c(O)c1)C(N)=O | -1.7% |  |
| CC1CCCC(C)N1CCCNC(=O)c1cc2c(=O)n(C)c3ccccc3c2n1C (configuration not stated) | -10.1% |  |
| O=C(CSc1nc(-c2ccco2)cc(C(F)(F)F)n1)N1CCc2ccccc2C1 | 4.6% |  |
